The source of these data is PubChem BioAssay.

The nature of assay [1]: A549 cell viability effects, profiling panel, calcein-AM fluorescence, 48 h, basal (AID 1162). The conditions noted are these: higher = more signal.
A short description of assay [2]: adipocyte viability effects, profiling panel, cell-based, 3T3-L1 adipocytes, calcein-AM fluorescence, 48 h, basal (AID 1163). Conditions: 3T3-L1 adipocytes viability, higher = more signal.
A short description of assay [3]: HepG2 cell viability effects, profiling panel, calcein-AM fluorescence, 48 h, basal (AID 1164). The conditions noted are these: higher = more signal.
A short description of assay [4]: MM1S cell viability effects, profiling panel, calcein-AM fluorescence, 48 h, basal (AID 1165).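 Also: viability of MM1S multiple myeloma cells under basal unstimulated conditions.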 Conditions: higher = more signal.
Assay [5] can be described thus: basal RPMI8226 viability, no added stimulus, profiling panel, cell-based, calcein-AM fluorescence, 48 h, PK04 Diversity Set (AID 1166).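 Also: cells grown under basal conditions without added stimulus.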 The conditions noted are these: RPMI8226 myeloma viability, higher = more signal.
A short description of assay [6]: basal HepG2 mitochondrial membrane potential changes, profiling panel, cell-based, JC-1 fluorescence, 24 h, 100 nL compound (AID 1167). The conditions noted are these: higher = more signal.
The nature of assay [7]: basal 3T3-L1 adipocyte mitochondrial potential changes, profiling panel, cell-based, JC-1 fluorescence, 3T3-L1 adipocytes, 24 h, 100 nL compound (AID 1168). Conditions: JC-1 mitochondrial fluorescence, higher = more signal, called active from +8 up or from −8 down.
A short description of assay [8]: basal RPMI8226 mitochondrial membrane potential changes, profiling panel, cell-based, JC-1 fluorescence, 24 h, 100 nL compound (AID 1169). Conditions: RPMI8226 myeloma, JC-1 mitochondrial potential fluorescence, higher = more signal.
The nature of assay [9]: basal MM1S mitochondrial membrane potential changes, profiling panel, cell-based, JC-1 fluorescence, 24 h, 100 nL compound (AID 1170). The conditions noted are these: higher = more signal.
Assay [10] in a line: A549 lung cancer cell viability effects, profiling panel, resazurin fluorescence, 24 h, PK04 Diversity Set (AID 1171). The conditions noted are these: higher = more signal, called active from +8 up or from −8 down. For orientation: Resazurin is reduced to fluorescent resorufin, in cell work by metabolically active cells.

The structures appear in SMILES notation. Calls of active or inactive are those of the source.
Also: test concentration not given here.

`COc1ccc([Si](C)(C)[C@@H]2[C@@H](CCn3cc([C@H](O)c4ccccc4)nn3)O[C@]3(C(=O)N(Cc4ccc(N5CCC5=O)cc4)c4ccccc43)[C@H]2C)cc1`: the z-score in [1] was 0.388; in assay [2], 1.05; in assay [3], 0.944; in assay [4], 0.738; in [5], -0.23; in [6], 1.63. The z-score was 1.9 (inactive) in assay [7], -0.0445 in [8], -0.855 in [9] and 0.668 (inactive) in [10].
`COC(=O)C(CC#Cc1ccc2c(c1)[C@]1(C(=O)N2)[C@H](c2ccccc2OCCO)N2[C@H](c3ccccc3)[C@H](c3ccccc3)OC(=O)[C@H]2[C@@H]1C(=O)NC[C@H](O)c1ccccc1)C(=O)OC`: the z-score is 1.24 in assay [1]; -0.625 in [2]; 0.876 in [3]; -3.38 in assay [4]; -4.55 in [5]; -1.12 in assay [6]. The z-score in assay [7] is 1.01 (inactive); in [8], -1.11; in assay [9], -2.27; in assay [10], 0.107 (inactive).
Turning to `CCOC(=O)C1=CC[C@@H](c2ccccc2C(F)(F)F)N(S(=O)(=O)c2ccc(C)cc2)[C@H]1c1ccc(C#N)cc1`, the z-score in assay [1] was -0.711; in assay [2], -0.842; in assay [3] it was -0.326; in [4] it was -0.509; in assay [5] it was -0.214; in assay [6], -1.02. Also, the z-score in [7] was -0.544 (inactive); in [8], 0.801; in assay [9], -0.81; in assay [10] it was -0.035 (inactive).
Turning to `COc1ccc([Si](C)(C)[C@H]2[C@H](CCn3cc([C@H](O)c4ccccc4)nn3)O[C@@]3(C(=O)N(Cc4ccc(N5C(=O)c6cccc7cccc5c67)cc4)c4ccccc43)[C@@H]2C)cc1`, the z-score in assay [1] is 0.332; in assay [2], -0.488; in assay [3] it was 1.02; in assay [4] it was -0.702; in assay [5] it was -0.74; in assay [6], 1.58. The z-score in assay [7] was -0.526 (inactive); in assay [8], -0.296; in [9] it was 0.516; in [10] it was -1.26 (inactive).
Regarding `CC(C)OC(=O)C=C1C[C@@H](c2ccc(C(F)(F)F)cc2)O[C@@H](c2ccc(C(F)(F)F)cc2)O1`, the z-score in [1] was 0.944; in assay [2], -0.168; in [3], 0.114; in [4], -2.49; in assay [5], -1.51; in [6], -0.393. Also, the z-score was 0.958 (inactive) in assay [7], -0.478 in assay [8], -1.02 in [9] and 0.452 (inactive) in assay [10].
For the compound `C=CCN1C(=O)[C@@]2(CCS(=O)(=O)c3ccccc3)N=C(c3ccc(OCCCO)cc3)O[C@H]2c2ccccc21`, the z-score is 0.0843 in assay [1]; 0.473 in assay [2]; 0.684 in assay [3]; -0.786 in assay [4]; -2.05 in assay [5]; -0.692 in assay [6]. In addition, the z-score in assay [7] was 1.79 (inactive); in [8], -0.995; in [9], 0.0237; in [10], -0.812 (inactive).
For the compound `CCOC(=O)C[C@H]1[C@H](OC(=O)c2ccccc2-c2ccccc2)[C@@H](NC(=O)C2CCCCC2)c2cc(OCCCO)ccc2N1C(=O)Cc1ccc(OC)cc1`, the z-score in assay [1] was 0.544; in assay [2], 0.744; in [3] it was 0.43; in [4], -0.524; in assay [5], -0.593; in assay [6], 0.908. Further, the z-score in assay [7] is -0.388 (inactive); in [8], -0.285; in [9], -0.663; in assay [10], 0.361 (inactive).
As to `CC1=C[C@@]2(CO)C(=O)[C@]3(CO3)[C@@H]1[C@H]1[C@]2(C)C=C(CO)C(=O)[C@]12CO2`, the z-score in assay [1] is 0.23; in assay [2], 0.263; in assay [3] it was -0.164; in assay [4], -3.33; in assay [5], -0.753; in assay [6], -0.38. The z-score was -0.311 (inactive) in assay [7], 0.249 in assay [8], -2.11 in [9] and 0.474 (inactive) in [10].
Consider `CN(C)CCCNC(=O)[C@@]1(c2ccc([N+](=O)[O-])cc2)CC(=O)N(CC23CC4CC(CC(C4)C2)C3)[C@@H]1c1ccc(CO)cc1I`, for which the z-score in assay [1] is -4.27; in assay [2] it was -0.0899; in assay [3], -5.25; in assay [4] it was -3.97; in assay [5], -4.15; in assay [6], -2.77. Moreover, the z-score in assay [7] is 1.94 (inactive); in assay [8] it was -0.913; in [9] it was -2.37; in assay [10], -7.13 (inactive).
In the case of `COC(=O)[C@H](Cc1ccccc1)N1CC(/C=C/C2CC2)=C[C@H]1[C@H](O)Cc1ccccc1`, the z-score in assay [1] was 0.13; in assay [2], -0.0604; in assay [3], -0.551; in assay [4] it was -3.38; in assay [5], -3.98; in [6], -2.09. Also, the z-score in assay [7] was 0.128 (inactive); in assay [8] it was -1.19; in [9] it was -3.06; in [10], -0.395 (inactive).
Take `C#CCN([C@@H](Cc1ccc(O)cc1)C(=O)OC)[C@@H](/C=C/C1CC1)[C@H](O)Cc1ccccc1`: the z-score is -3.21 in assay [1]; -0.0073 in [2]; -3.12 in [3]; -3.28 in [4]; -4.06 in [5]; -3.58 in assay [6]. The z-score in assay [7] is -0.0474 (inactive); in assay [8] it was -1.2; in assay [9], -1.58; in assay [10] it was -0.2 (inactive).
On to `C=CCOC(=O)[C@H]1[C@@H]2C(=O)O[C@@H](c3ccccc3)[C@@H](c3ccccc3)N2[C@@H](c2ccc(OCCOC(=O)[C@@H]3C[C@@H]4C(=O)N5CCC[C@H]5C(=O)N4[C@@H]3c3ccc(O)cc3)cc2)[C@]12C(=O)Nc1ccc(I)cc12`, for which the z-score was -0.455 in [1]; 0.276 in [2]; 0.018 in assay [3]; 0.0967 in assay [4]; -0.0749 in [5]; -1.24 in assay [6]. In addition, the z-score in assay [7] is 0.88 (inactive); in assay [8], -0.655; in assay [9], -1.37; in assay [10], -0.273 (inactive).
`NC(=O)N1C(=O)C2C(C1=O)C1C=C(CCCO)C2C(c2cccs2)N1Cc1cccc(OC(F)(F)F)c1` (stereo not given): the z-score in [1] is 0.604; in assay [2], 0.151; in assay [3], -0.4; in [4], -2.98; in assay [5], -1.11; in assay [6], -0.339. Also, the z-score in assay [7] is -0.678 (inactive); in assay [8] it was 0.146; in assay [9], 1.37; in assay [10] it was 0.48 (inactive).
Turning to `C=CCNC(=O)[C@H]1[C@@H]2C(=O)O[C@@H](c3ccccc3)[C@@H](c3ccccc3)N2[C@@H](c2ccc(O)cc2)[C@]12C(=O)N(C(=O)OCCOC)c1ccccc12`, the z-score was -0.335 in [1]; 1.19 in [2]; -0.513 in assay [3]; -1.79 in [4]; -1.66 in [5]; -1.67 in assay [6]. For the same compound, the z-score in [7] was 0.0113 (inactive); in assay [8], -1.01; in assay [9], 0.338; in [10] it was -1.56 (inactive).
